RORg inh – qHTS for inhibitors of ROR gamma transcriptional activity | AID 2551, 2010 | Nuclear receptor ROR-gamma (Mus musculus), P51450 | Drosophila S2 Gal4-RORgamma UAS-luciferase reporter, 20 h | 310,000 tested, 5.4% active | Potency, µM (series often up to 53.6 µM), inactives show at the highest dose activity change, negative = inhibition, hits mostly inhibitors; note: nearly all actives have a fitted effect of over 60% in size
Target sequence (P51450 whole entry, looked up, the tested form may be a part): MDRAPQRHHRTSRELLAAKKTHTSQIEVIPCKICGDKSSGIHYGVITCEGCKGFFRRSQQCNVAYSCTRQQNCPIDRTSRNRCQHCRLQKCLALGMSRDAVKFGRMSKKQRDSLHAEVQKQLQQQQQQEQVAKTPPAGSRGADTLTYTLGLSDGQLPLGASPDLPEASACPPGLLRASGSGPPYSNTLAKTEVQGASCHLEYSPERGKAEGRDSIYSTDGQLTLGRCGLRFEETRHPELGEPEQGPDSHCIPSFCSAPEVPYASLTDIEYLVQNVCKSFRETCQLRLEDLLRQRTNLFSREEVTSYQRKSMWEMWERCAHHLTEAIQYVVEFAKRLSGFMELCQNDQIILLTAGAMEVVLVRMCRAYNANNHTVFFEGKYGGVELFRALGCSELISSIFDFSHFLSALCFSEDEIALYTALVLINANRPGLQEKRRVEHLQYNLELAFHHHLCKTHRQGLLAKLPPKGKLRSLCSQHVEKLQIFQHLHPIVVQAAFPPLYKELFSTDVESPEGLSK
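Drosophila Schneider cells stably carrying a metallothionein-driven Gal4 DBD–ROR gamma fusion and a UAS-Photinus luciferase reporter were exposed to compound for 1 hr, then induced with copper sulfate (700 uM final) for 20 hr at ambient temperature before luminescence reading.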
DT40 TDP1 no CPT – qHTS for Inhibitors of human tyrosyl-DNA phosphodiesterase 1 (TDP1): qHTS in cells in absence of CPT. Potency, µM (top dose mostly 46.2 µM), for the others: at the top dose activity change, negative = growth inhibition, hits mostly inhibitors. 420,000 tested, 15% active. DT40 Tdp1-/- hTDP1 cells, no CPT, ATP luminescence, 48 h; note: nearly all actives have a fitted effect of over 55% in size
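Stably hTDP1-transfected Tdp1-null chicken DT40 cells were treated with library compounds minus camptothecin and grown for at least 48 hr at 37 °C, after which cellular ATP was quantified by luminescence.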
DT40 TDP1 CPT – qHTS for Inhibitors of human tyrosyl-DNA phosphodiesterase 1 (TDP1): qHTS in cells in presence of CPT. 420,000 tested, 12% active. chicken DT40 Tdp1-/-;hTDP1 cells + 20 nM CPT, ATP luminescence, 48 h. Potency, µM (titrated, usually from 46.2 µM), for inactives: top-dose activity change, negative = growth inhibition, most hits filed as inhibitors; note: nearly all actives have a fitted effect of over 55% in size
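Chicken DT40 Tdp1-/- cells complemented with human TDP1, 400 cells/well, exposed to compounds plus 20 nM camptothecin for at least 48 h at 37 C; viability read as ATP content by CellTiter-Glo luminescence.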
TDP1 block – qHTS Assay for Inhibitors of Tyrosyl-DNA Phosphodiesterase (TDP1) | 350,000 tested, 0.28% active | recombinant TDP1, AlphaScreen DNA substrate cleavage | Tyrosyl-DNA phosphodiesterase 1 (Homo sapiens), Q9NUW8 | Potency, µM (highest dose often 130 µM), for inactives: top-dose activity change, negative = inhibition, hits mostly inhibitors; note: nearly all actives have a fitted effect of over 40% in size
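Enzyme-compound mixtures sat 15 min at room temperature, followed by a 5 min reaction with 15 nM final substrate and 10 min with AlphaScreen beads. Recombinant human Tdp1 was used at 1 nM final.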
VP16 counter – VP16 counterscreen qHTS for inhibitors of ROR gamma transcriptional activity | Drosophila S2 Gal4-VP16 UAS-luciferase, luminescence, 20 h | Potency, µM (top dose mostly 53.6 µM), for inactives: top-dose activity, negative = inhibition, usual class: inhibitors | 310,000 tested, 3.5% active | AID 2546, 2010;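 note: Gal4-VP16 expression switched on by copper sulfate through the metallothionein promoter; nearly all actives have a fitted effect of over 50% in size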
* = called active by the depositor; ? = inconclusive; . = not tested or not shown; [ ] = remark or other dose. Most compounds without a hit are left out; they make up all but 19% or so of the library. Calls come from the whole dose curve; as a rule, active = well fitted curve in the direction sought with a large enough effect; inconclusive = small, poorly fitted or top-dose-only effect, or another doubt; inactive = no such curve, though single readings can be large; an effect the other way counts as inactive or inconclusive. % is set by controls: 0 for no effect and ±100 for the full control effect; potency is the fitted concentration of half-maximal effect.

SMILES | RORg inh | DT40 TDP1 no CPT | DT40 TDP1 CPT | TDP1 block | VP16 counter
O=C(NCC(c1cccs1)N1CCOCC1)c1ccccc1NS(=O)(=O)c1ccc(Cl)cc1 (stereo not given) | ? | ? | ? | 5.5% | -5.7%
O=C(N/C(=C/c1cccc(Br)c1)C(=O)N1CCOCC1)c1ccco1 | . | 1.4% | -1.5% | . | .
CC1(C)CC2CC(C)(CN2S(=O)(=O)c2ccc(C(=O)Nc3ccc(S(=O)(=O)N4CCOCC4)cc3)cc2)C1 (stereo not given) | ? | 5.17µM* | 3.66µM* | -3.4% | ?
CCCNC(=O)CSc1nccn1Cc1ccco1 | -2.4% | 25.8% | 1.2% | 2.7% | 3.7%
CC(OC(=O)c1cccnc1Cl)C(=O)NCc1ccccc1 (stereo not given) | . | -5.8% | 15.7% | 0.3% | .
COc1ccc(C2/C=C\CN(S(=O)(=O)c3ccc(C)cc3)[C@H](Cc3ccccc3)C(=O)N2Cc2ccc(F)cc2)cc1 (stereo not given in full) | -44.2% | ? | ? | 8.3% | 2.9%
OCCN1CCN(CC(O)COc2ccc(C34CC5CC(CC(C5)C3)C4)cc2)CC1 (stereo not given) | ? | 5.17µM* | 5.17µM* | 6.9% | ?
CC(C)(C)c1ccc(C(=O)N2CCC2(C)C(=O)Nc2ccc3nc[nH]c3c2)cc1 (stereo not given) | . | 18.4µM* | 14.6µM* | . | .
CN1C(=O)C2(C(C#N)=C(N)N(c3ccc(Cl)cc3)C3=C2C(=O)CC(C)(C)C3)c2ccccc21 (stereo not given) | 16.4% | -9.4% | -16.4% | -1.9% | 7.3%
NC(=S)N/N=C/c1ccccc1 | 15.8µM* | -22.8% | -2.3% | 0.0% | 20µM*
COc1ccc(-c2nc3cc(NC(=O)Cc4ccc(Cl)cc4)ccc3o2)cc1OC | . | 13µM* | 16.4µM* | -8.4%[12.3 µM] | .
Cc1ccc2sc(N(Cc3cccnc3)C(=O)CCS(=O)(=O)c3ccccc3)nc2c1C | . | 6.51µM* | 5.8µM* | 7.8% | .
Cc1ccc(CNC(=O)CSc2c(C(C)C)cnc3c2c(=O)n(C)c(=O)n3C)cc1 | . | 25.9µM* | 14.6µM* | 5.4% | .
CC(C)C(=O)Nc1ccc(COc2ccccc2CN(Cc2ccccc2)C(=O)OC(C)(C)C)cc1 | . | 14.6µM* | 14.6µM* | . | .
O=C1N=C(N2CCN(c3ccccc3)CC2)S/C1=C/c1ccco1 | 35.8% | ? | -25.7% | 2.7% | -1.4%
COc1ccc(S(=O)(=O)N2CCOCC2)cc1NC(=O)CCNC(=O)c1ccc([N+](=O)[O-])cc1 | . | 7.31µM* | ? | 0.7% | .
O=C(NNC1=NS(=O)(=O)c2ccccc21)c1cccc([N+](=O)[O-])c1 | -20.9% | 0.8% | 5.3% | . | -21.2%
Cc1cc(N2CCC(C(=O)Nc3ccc(Cl)cc3)CC2)n2nc(C)c(-c3ccc(Cl)cc3)c2n1 | . | 4.2% | -2.9% | 1.2% | .
N=c1c(-c2nc3ccccc3[nH]2)cc(C(=O)c2cccs2)nn1-c1ccccc1 | -3.5% | 23.1µM* | 29.1µM* | 0.0% | ?
CN(C(=O)c1ccccc1)C(=O)c1ccccc1 | . | -3.4% | -20.3% | . | .
CCOc1cc(NC(=S)Nc2cccc(OC)c2)c(OCC)cc1NC(=O)c1ccc(C)cc1 | 7.94µM* | 20.6µM* | ? | 9.9% | 15.8µM*
Cc1ccc(C(=O)NN2C(=O)/C(=C/c3cn(C)c4ccccc34)SC2=S)cc1 | 10.0% | -19.5% | 12.1% | 8.0% | -14.1%
CCc1cccc(Nc2c3c(nc4ncnn24)CCC3)c1 | 10µM* | 20.6µM* | ? | 0.0% | 15.8µM*
CCOc1ccc(C2C(C(=O)Nc3ccccc3)=C(C)Nc3nc(-c4ccccc4Cl)nn32)cc1OC (stereo not given) | . | 18.4µM* | ? | . | .
CCN(C[C@H]1N[C@@](Cc2ccccc2)(C(=O)OC)[C@H]2C(=O)N(Cc3ccccc3)C(=O)[C@@H]12)S(=O)(=O)c1ccccc1 | . | 23.1µM* | ? | -0.5% | .
SMILES | RORg inh | DT40 TDP1 no CPT | DT40 TDP1 CPT | TDP1 block | VP16 counter
Cc1cccc(NC(=O)CO/N=C/c2ccc3c(c2)OCO3)c1 | ? | ? | -11.9% | -4.2% | -12.4%
C=CCn1c(O)c(N=NC(=O)CNC(=O)c2ccco2)c2ccccc21 | 0.7% | 4.11µM* | 6.51µM* | 0.6% | -11.8%
Cn1c(=O)c2c(ncn2CCOc2cccc(Br)c2)n(C)c1=O | 69.6% | 9.2µM* | 8.2µM* | . | -13.2%
CCCCCCSc1ccc(-c2nc3ccccn3c2NCCCC)cc1 | . | 14.6µM* | 23.1µM* | -3.2% | .
COc1ccc(CONS(=O)(=O)c2ccc(NC(C)=O)cc2)cc1Cl | 41.8% | ? | 20.6µM* | -2.1% | 1.4%
CC(C)(C)OC(=O)N1CCCN(C(c2ccnc3ccccc23)c2nnnn2-c2ccc3c(c2)OCCO3)CC1 (stereo not given) | . | 3.66µM* | ? | . | .
COC(C[C@@H](O)CC(=O)[C@H](C)OCc1ccccc1)OC | 20.5% | -4.6% | 7.9% | -2.4% | -16.6%
COc1ccc(C(=O)c2c(-c3ccc(OC)cc3)oc3ccc(-c4cc(OC)c(OC)c(OC)c4)cc23)cc1 | . | 9.2µM* | 7.31µM* | . | .
CCOC(=O)C1CCN(C(=O)C(CCSC)NC(=O)COc2ccccc2)CC1 (stereo not given) | . | ? | -25.6% | 1.4% | .
CN(C)C=Nc1nc2ccccc2nc1N1CCCC1 | -30.3% | ? | -2.1% | 2.6% | 6.9%
CCc1ccc2c(c1)C1(C(=O)N2)N2CCCC2C(C(=O)c2ccc3ccccc3c2)C12C(=O)Nc1ccccc12 (stereo not given) | ? | ? | ? | 1.4% | ?
CCOC(=O)c1cc(C)sc1NC(=O)CN1CCN(C(=O)C2CCCO2)CC1 (stereo not given) | -38.7% | ? | ? | 2.3% | -5.4%
COc1c(Cl)cc(Cl)cc1/C=C/C(=O)c1ccc(NC(=O)c2cccs2)cc1 | ? | 2.59µM* | 2.31µM* | 2.7% | ?
COc1cc(-c2nc(-c3cccc(C(F)(F)F)c3)no2)cc(OC)c1OC | -36.1% | ? | ? | 5.2% | 0.0%
CCOc1ccc(/C=N/NC(=S)Nc2c(C)cccc2C)cc1 | 1µM* | 20.6µM* | 20.6µM* | 5.6% | 2µM*
Cc1ccc(C(=O)OCC(=O)NCc2ccc3c(c2)OCO3)cc1S(=O)(=O)N1CCOCC1 | . | -11.9% | -10.1% | -3.0% | .
Cc1ccc(-n2c(-c3ccccc3)c[nH]c2=S)cc1 | 2.24µM* | -90.4% | ? | 5.4% | 6.31µM*
COc1ccccc1-n1cnc2sc(-c3ccccc3)cc2c1=O | ? | 11.6µM* | ? | -2.0% | -2.3%
Cc1cc(C)nc(SC(C(=O)O)c2ccccc2)n1 (stereo not given) | 6.1% | -6.5% | 1.8% | 8.1% | -0.5%
CC(=O)N[C@@H](Cc1c[nH]c2ccccc12)C(=O)OCc1ccc(C#N)cc1 | -3.2% | 0.8% | 0.6% | 3.3%[0.0935 µM] | 0.8%
COc1cccc(C(=O)Nc2ccc3nc(SCc4ccc(C)cc4)sc3c2)c1 | . | 16.4µM* | 16.4µM* | -0.5% | .
Cc1c(OCC(=O)NCC2CCC(C(=O)NCCCO)CC2)ccc2c(-c3ccccc3)cc(=O)oc12 (stereo not given) | 8.9% | -5.8% | -10.7% | 0.8% | -11.6%
CC(=O)c1ccc(OCc2cc(C(=O)N3CCCCC3c3cccnc3)no2)cc1 (stereo not given) | 34.5% | 18.4µM* | 20.6µM* | 5.4% | ?
CCCCOCCCN1CC(=O)N2[C@@H](Cc3c([nH]c4ccccc34)C2(C)C)C1=O | ? | 18.4µM* | ? | . | -16.4%

Source: PubChem (National Center for Advancing Translational Sciences (NCATS))
